Binding signal data for 42 sequences are collected here from PMC10726135, “HNF4α isoforms regulate the circadian balance between carbohydrate and lipid metabolism in the liver”.

Whole data set: some 18,000 sequences, median “log2 normalized intensity” near 0.39, cut for the highest 2% near 6.6. This excerpt belongs to a sample that is enriched for the highest values.

The test has as its target T1, HNF4alpha2 (COS-7 nuclear extract) (Homo sapiens, UniProt P41235 1-474).
T1 sequence: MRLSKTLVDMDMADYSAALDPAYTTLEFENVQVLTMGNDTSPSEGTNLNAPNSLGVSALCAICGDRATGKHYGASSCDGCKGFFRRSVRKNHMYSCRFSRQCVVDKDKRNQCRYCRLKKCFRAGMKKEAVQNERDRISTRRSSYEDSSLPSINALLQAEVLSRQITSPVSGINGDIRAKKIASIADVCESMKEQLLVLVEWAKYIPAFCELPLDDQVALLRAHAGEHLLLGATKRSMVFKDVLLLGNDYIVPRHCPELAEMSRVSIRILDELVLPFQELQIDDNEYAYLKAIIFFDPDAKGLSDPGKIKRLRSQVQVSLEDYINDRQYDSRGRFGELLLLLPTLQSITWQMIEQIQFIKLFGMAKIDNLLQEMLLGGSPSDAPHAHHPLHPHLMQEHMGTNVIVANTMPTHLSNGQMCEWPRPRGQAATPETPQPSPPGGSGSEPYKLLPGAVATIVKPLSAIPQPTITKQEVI
In words: protein-binding microarray; COS-7 nuclear extract on double-stranded Agilent 4x180k PBM; binding buffer, salt, pH and temperature not given in the material; high values mean tight binding. As to conditions: chain copies: 2; label: 3' end of strand 1 on the slide; dsDNA, one strand shown. Put shortly:
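The binding signal is Agilent software's gProcessedSignal after background correction and normalization. Arrays were a custom Agilent SurePrint G3 4x180k design of double-stranded ~60-nt oligonucleotides with ~44,000 test sequences in quadruplicate, probed with nuclear extracts of COS-7 cells transiently expressing a human HNF4α isoform. Scans were made at 2-µm resolution on an Agilent G2565CA scanner.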
Consider “TCAGATATCTGAATGTACCTTTGAAACCTAGCCTAGGGAGATTAGAGTATCGGTCGA”, for which the binding signal worked out at 2.87 log2 normalized intensity. As for “CTGTTGGTGACTGACCCTGATCCCTCCCTGGCCTAGGGAGATTAGAGTATCGGTCGA”, the figure is 3.18 log2 normalized intensity; as for “TGGCCTGGGAACTTAGCGATTTGGAACCCAGCCTAGGGAGATTAGAGTATCGGTCGA”, 0.829 log2 normalized intensity; as for “ATTTGACAATTTACAGTGTTCAAAGGTAGCGCCTAGGGAGATTAGAGTATCGGTCGA”, 1.66 log2 normalized intensity.

On to “AAAATATGGACTTTGGAATTAAGAAAAGCTGCCTAGGGAGATTAGAGTATCGGTCGA”, for which the binding signal turned out to be 5.25 log2 normalized intensity. The same measure for “TAACTATGGTCACGCGGCCAAAATGTTCAGGCCTAGGGAGATTAGAGTATCGGTCGA”: 0.22 log2 normalized intensity. As for “CTATGTCAGGCCATTTCACCTTTGCCCTGTGCCTAGGGAGATTAGAGTATCGGTCGA”, the figure is 6.82 log2 normalized intensity. Turning to “GCGGCTTCAGAGGCCAGCAGTGCTTTTCCCGCCTAGGGAGATTAGAGTATCGGTCGA”, the binding signal stood at -0.963 log2 normalized intensity. The same measure for “GAACTGAAAGAGACCTTTGACATCACCTAAGCCTAGGGAGATTAGAGTATCGGTCGA”: 2.04 log2 normalized intensity; for “ACGTGGCAATCATTCTGTCTGCCTTCAGGCGCCTAGGGAGATTAGAGTATCGGTCGA”: -0.947 log2 normalized intensity; for “GTAACCTCAAAGGAGGTCAGAACTGTGGACGCCTAGGGAGATTAGAGTATCGGTCGA”: 1.22 log2 normalized intensity. Consider “ATGACCTTTACCCCCATTTGGTAATGGGCCGCCTAGGGAGATTAGAGTATCGGTCGA”, for which the binding signal was 4.83 log2 normalized intensity.

Turning to “TATTTGGATAATGTGCCCTTTGTACCTGGGGCCTAGGGAGATTAGAGTATCGGTCGA”, the binding signal was determined as 7.01 log2 normalized intensity. As for “CATTTTACAGTGCCATTTATCAGTGATTTCGCCTAGGGAGATTAGAGTATCGGTCGA”, the binding signal came to 0.854 log2 normalized intensity.

Regarding “TCTTTGATTAGGAAAGGGAACTCCCTGACCGCCTAGGGAGATTAGAGTATCGGTCGA”, the binding signal turned out to be -0.639 log2 normalized intensity. As for “TCTCTCTCTCTTTCTTCCCCCACTCCAAGTGCCTAGGGAGATTAGAGTATCGGTCGA”, the binding signal came to 5.09 log2 normalized intensity. Take “CCTTGACCCTTCCTCCCATTTGCTGCTCTAGCCTAGGGAGATTAGAGTATCGGTCGA”: the binding signal turned out to be 2.08 log2 normalized intensity. The same measure for “TATCAGTGTTGACCTCTGGACCTCATCTTCGCCTAGGGAGATTAGAGTATCGGTCGA”: 5.36 log2 normalized intensity; for “ATAAGGGGCAGCAAACCTACCTGAACTTTGGCCTAGGGAGATTAGAGTATCGGTCGA”: 3.07 log2 normalized intensity. The same measure for “TCCACAGTCAAGGCCAAAGGTTAAAAATAAGCCTAGGGAGATTAGAGTATCGGTCGA”: 3.7 log2 normalized intensity; for “GGACTGTGACCCCACCTCTCAGACAGAGCTGCCTAGGGAGATTAGAGTATCGGTCGA”: 2.75 log2 normalized intensity; for “CAAACAGCTTAGGGTTCAAACTCCAGCTCTGCCTAGGGAGATTAGAGTATCGGTCGA”: 3.29 log2 normalized intensity. As for “ATCAGTGTACCTGTCCCTACTCAATTATCAGCCTAGGGAGATTAGAGTATCGGTCGA”, the binding signal came to -0.287 log2 normalized intensity. For the sequence “CTGCGTAACTTACAGTGCACTTTGACCGCTGCCTAGGGAGATTAGAGTATCGGTCGA”, the binding signal worked out at 7.14 log2 normalized intensity. With “ACCTTGTGCAGTATCCCAGGGACTTACTCAGCCTAGGGAGATTAGAGTATCGGTCGA”, the binding signal was found to be -0.811 log2 normalized intensity.

Turning to “GGGAAGCAGTGAGGGTGGGTTCAAAGGTCAGCCTAGGGAGATTAGAGTATCGGTCGA”, the binding signal was determined as 8.24 log2 normalized intensity. As for “AGCACACCTTTTTTTCATGCAAATTTCCGTGCCTAGGGAGATTAGAGTATCGGTCGA”, the figure is 0.118 log2 normalized intensity; as for “CCCACGTACATTGCACCCTCCAGGAGCCCCGCCTAGGGAGATTAGAGTATCGGTCGA”, 2.07 log2 normalized intensity; as for “CCTGGTGACCTTTGTTTGGTCAAATACCTAGCCTAGGGAGATTAGAGTATCGGTCGA”, 2.9 log2 normalized intensity. The same measure for “CTCTTTAGGCTGGACTCTGACCCATTCCTTGCCTAGGGAGATTAGAGTATCGGTCGA”: 5.23 log2 normalized intensity; for “CCCCCAGTGGAATGTGCCCTTTGACCTCTCGCCTAGGGAGATTAGAGTATCGGTCGA”: 9.72 log2 normalized intensity.

On to “GCATTAACATCAACATGGACTTTGAGTCATGCCTAGGGAGATTAGAGTATCGGTCGA”, for which the binding signal was 6.21 log2 normalized intensity. Consider “GACCTTTGACCTTTATACCTGTACGTTACTGCCTAGGGAGATTAGAGTATCGGTCGA”, for which the binding signal amounted to 7.39 log2 normalized intensity. As for “CTTTGGCCAAGGGCAGTGTTTGCCCAGCTTGCCTAGGGAGATTAGAGTATCGGTCGA”, the figure is 0.106 log2 normalized intensity.

In the case of “GATCAAAGGTCGGTTTTAGGACAACATGAGGCCTAGGGAGATTAGAGTATCGGTCGA”, the binding signal is 4.52 log2 normalized intensity. For the sequence “TACATTGGACAACTGTACTTTGGACTGGGGGCCTAGGGAGATTAGAGTATCGGTCGA”, the binding signal was 5.99 log2 normalized intensity.

Take “AAGGGCTGAGGTTAAAGTCCACATTCTTTAGCCTAGGGAGATTAGAGTATCGGTCGA”: the binding signal is 5.76 log2 normalized intensity. Take “GTGGACTTTGTCCTGTGGGCTGTAAAAATCGCCTAGGGAGATTAGAGTATCGGTCGA”: the binding signal was 5.03 log2 normalized intensity. For the sequence “CTTTGGACTTTCAAAAGTTAAGGTCAAGACGCCTAGGGAGATTAGAGTATCGGTCGA”, the binding signal is 1.94 log2 normalized intensity. The same measure for “TGCCATTCTTCCAGTTGTGTGCACAAGAGGGCCTAGGGAGATTAGAGTATCGGTCGA”: 1.7 log2 normalized intensity; for “TGAGGCCCCAGTGTCAATTCTCATTCATCCGCCTAGGGAGATTAGAGTATCGGTCGA”: -0.225 log2 normalized intensity. The same measure for “CTAGTGTACAGGTGACCTTTGGAATGAACCGCCTAGGGAGATTAGAGTATCGGTCGA”: 7.14 log2 normalized intensity.
